Active and inactive are the calls of the source. Calls follow the shape of the dose curve; as a rule, active = well fitted curve in the direction sought with a large enough effect in the repeat runs; inconclusive = weak or mixed curves; inactive = flat fitted curve, though single readings scatter.
test: qHTS assay to test for compound auto fluorescence at 460 nm (blue) in HepG2 cells (AID 720687); details: autofluorescence 405/460 nm, 1 h; series mostly up to 91.3 µM
Source text: U.S. Tox21 Program National Center for Advancing Translational Sciences [NCATS] NIH Chemical Genomics Center [NCGC] U.S. Environmental Protection Agency [EPA] National Institutes of Environmental Health Sciences [NIEHS] National Toxicology Program [NTP] U.S. Food and Drug Administration [FDA] Tox21 Assay Overview: Compound auto fluorescence often interferes with screening of the compound library against various biological targets and signaling pathways. Some of these compounds may have fluorophoric properties. Such properties may interfere with the assay outputs resulting in false positives and/or negatives. To decrease such complications and ensure the compound activities are relevant in terms of biological response, the Tox21 10K compound library was screened for auto fluorescence. From the fluorophores used as reporter signals in our screening assays, the auto fluorescence equivalencies of compounds against three fluorophores have been evaluated: Triamterene, Fluorescein and Rose Bengal sodium for blue, green and red fluorescence, respectively. The fluorescence intensities were measured using Excitation/Emission wavelengths at 405/460nm, 485/535nm and 540/590nm for blue, green and red labels, respectively. This assay includes the blue fluorescence data.
Tox21 Assay Protocol Summary: 2,000 HepG2 cells in 5 uL of culture medium (MEM containing 10% FBS) per well were dispensed into black wall/clear bottom 1536-well plates using a Multidrop Combi Dispenser (ThermoFisher Scientific, Waltham, MA). The assay plates were incubated overnight at 37 C to allow cell attachment to the well bottom, followed by the transfer of 23 nL compound or DMSO vehicle by a pintool work station (Kalypsys , San Diego, CA). After the assay plates were incubated for 1 hr at 37 C and 5% CO2, fluorescence intensities in the assay plates were measured by an Envision (PerkinElmer, Shelton, CT) plate reader using three labels for measuring blue, green and red fluorescence at […] 460, 535 and 590 nm respectively.

Row | SMILES | outcome
1 | c1ccc2c(c1)ccc1ccccc12 | inactive
2 | OCc1cccnc1 | inactive
3 | C=CCOC(=O)c1ccccc1C(=O)OCC=C | inactive
4 | CC(C)c1ccc(S(=O)(=O)O)cc1 | inactive
5 | CC(=O)CC(=O)Nc1ccccc1C | inactive
6 | CSCCC=O | inactive
7 | CC(C)(N)CO | inactive
8 | C=C(C)C(=O)OCCOCCOCCOC(=O)C(=C)C | inactive
9 | CC(C)CC(=O)CC(C)C | inactive
10 | Cc1cccnc1 | inactive
11 | CCCCCCCC(=O)OC | inactive
12 | ON=C1CCCCC1 | inactive
13 | CC(=O)Nc1ccccc1 | inactive
14 | O=S1(=O)CC=CC1 | inactive
15 | Cc1occc(=O)c1O | inactive
16 | C[Si](O[Si](C)(C)C)O[Si](C)(C)C | inactive
17 | C=C(C)C(=O)O[C@H]1C[C@@H]2CC[C@@]1(C)C2(C)C | inactive
18 | O=c1[nH]c(=O)n([C@H]2CCCO2)cc1F | inactive
19 | CCCCOC(=O)COc1ccc(Cl)cc1Cl | inactive
20 | C=C(C)C(=O)Nc1ccc(Cl)c(Cl)c1 | inactive

Row | SMILES | outcome
21 | CC1=CC(=O)NS(=O)(=O)O1 | inactive
22 | CCCCCC1=CCCC1=O | inactive
23 | C[C@H]1C[C@@H]2[C@H]([C@@H](O)C[C@@]3(C)[C@H]2CC[C@]3(O)C(=O)CO)[C@@]2(C)C=CC(=O)C=C12 | inactive
24 | COCCCOc1ccnc(CS(=O)c2nc3ccccc3[nH]2)c1C (stereo not given) | inactive
25 | CN(C)CCC(c1ccccc1)c1ccccn1 (stereo not given) | inactive
26 | OCC(CO)(CBr)CBr | inactive
27 | O=C(O)CCCCCCCCCCC(=O)O | inactive
28 | C#CCN(C)Cc1ccccc1 | inactive
29 | COS(C)(=O)=O | inactive
30 | CCCCCCOCCO | inactive
31 | OCCOCCOCCO | inactive
32 | CC(O)COCC(C)O (stereo not given) | inactive
33 | CCc1ccc(CCOc2ccc(CC3SC(=O)NC3=O)cc2)nc1 (stereo not given) | inactive
34 | CCCCC(CC)CO (stereo not given) | inactive
35 | NNc1nncc2ccccc12 | inactive
36 | c1c[nH]cn1 | inactive
37 | CCCCCCCCCCCCS | inactive
38 | Cc1ccc2oc(=O)ccc2c1 | inactive
39 | CN(C)CCCN | inactive
40 | COc1ccc(NC(C)=O)cc1N | inactive

From PubChem BioAssay (Tox21)
